Reference: PubChem BioAssay AID1159580 (chemical genetic matrix, 2015)
The whole screen tested about 5,500 compounds, of which about 2,000 (36%) were called active. Not shown: some 18% with an inconclusive outcome. No stated cut-off is given here; in the data, active means normalized growth mostly below about 0.91 (no sharp cut-off); inconclusive means no clear call, values can overlap the other calls; inactive means mostly above about 0.92. Some of the results follow.

Test: chemical genetic growth profiling, strain panel (AID 1159580);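 further: tested at 20 µM; growth read once vehicle control cultures reached saturation at 30 °C; 1 = growth at the plate median or of vehicle wells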
Conditions: growth OD
[1] = S. cerevisiae deletion strains, locus YDL101C, strain DUN1, stronger effect = lower value
[2] = S. cerevisiae deletion strains, locus YHR030C, strain SLT2, stronger effect = lower value

Measured: normalized growth

N#Cc1ccc2[nH]cc(CCN(Cc3ccccc3)Cc3ccccc3)c2c1
inactive: S. cerevisiae deletion strains, locus YAR019C, strain CDC15, stronger effect = lower value 0.989 | S. cerevisiae deletion strains, locus YBL105C, strain PKC1, stronger effect = lower value 0.991 | S. cerevisiae deletion strains, locus YBR135W, strain CKS1, stronger effect = lower value 0.99 | S. cerevisiae deletion strains, locus YBR136W, strain MEC1, stronger effect = lower value 0.984 | S. cerevisiae deletion strains, locus YBR160W, strain CDC28, stronger effect = lower value 0.989 | S. cerevisiae deletion strains, locus YDL017W, strain CDC7, stronger effect = lower value 0.99 | S. cerevisiae deletion strains, locus YDL028C, strain MPS1, stronger effect = lower value 0.977 | [1] 0.98 | S. cerevisiae deletion strains, locus YDL108W, strain KIN28, stronger effect = lower value 0.983 | S. cerevisiae deletion strains, locus YDL132W, strain cdc53, stronger effect = lower value 0.985 | S. cerevisiae deletion strains, locus YDL214C, strain PRR2, stronger effect = lower value 0.943 | S. cerevisiae deletion strains, locus YDR052C, strain DBF4, stronger effect = lower value 0.992 | S. cerevisiae deletion strains, locus YDR054C, strain cdc34, stronger effect = lower value 0.978 | S. cerevisiae deletion strains, locus YDR226W, strain ADK1, stronger effect = lower value 0.978 | S. cerevisiae deletion strains, locus YDR477W, strain SNF1, stronger effect = lower value 0.969 | S. cerevisiae deletion strains, locus YER123W, strain YCK3, stronger effect = lower value 0.918 | S. cerevisiae deletion strains, locus YER133W, strain GLC7, stronger effect = lower value 0.964 | S. cerevisiae deletion strains, locus YFL009W, strain cdc4, stronger effect = lower value 0.982 | S. cerevisiae deletion strains, locus YFL029C, strain CAK1, stronger effect = lower value 0.986 | S. cerevisiae deletion strains, locus YFR003C, strain YPI1, stronger effect = lower value 0.992 | S. cerevisiae deletion strains, locus YFR019W, strain FAB1, stronger effect = lower value 0.967 | S. cerevisiae deletion strains, locus YFR028C, strain CDC14, stronger effect = lower value 0.982 | S. cerevisiae deletion strains, locus YGR040W, strain KSS1, stronger effect = lower value 0.956 | S. cerevisiae deletion strains, locus YGR052W, strain FMP48, stronger effect = lower value 1.05 | S. cerevisiae deletion strains, locus YGR092W, strain DBF2, stronger effect = lower value 0.943 | [2] 1.13 | S. cerevisiae deletion strains, locus YHR079C, strain IRE1, stronger effect = lower value 1.07 | S. cerevisiae deletion strains, locus YHR082C, strain KSP1, stronger effect = lower value 1.05 | S. cerevisiae deletion strains, locus YHR205W, strain SCH9, stronger effect = lower value 0.962 | S. cerevisiae deletion strains, locus YIL147C, strain SLN1, stronger effect = lower value 0.987 | S. cerevisiae deletion strains, locus YJL095W, strain BCK1, stronger effect = lower value 1.07 | S. cerevisiae deletion strains, locus YJL128C, strain PBS2, stronger effect = lower value 0.953 | S. cerevisiae deletion strains, locus YJL157C, strain FAR1, stronger effect = lower value 0.954 | S. cerevisiae deletion strains, locus YJR016C, strain ILV3, stronger effect = lower value 0.991 | S. cerevisiae deletion strains, locus YJR066W, strain TOR1 (second series), stronger effect = lower value 0.926 | S. cerevisiae deletion strains, locus YJR066W, strain TOR1, stronger effect = lower value 1.07 | S. cerevisiae deletion strains, locus YKL048C, strain ELM1, stronger effect = lower value 0.964 | S. cerevisiae deletion strains, locus YKL067W, strain YNK1, stronger effect = lower value 0.969 | S. cerevisiae deletion strains, locus YKL101W, strain HSL1, stronger effect = lower value 0.954 | S. cerevisiae deletion strains, locus YKL193C, strain SDS22, stronger effect = lower value 0.987 | S. cerevisiae deletion strains, locus YKL203C, strain TOR2, stronger effect = lower value 1.04 | S. cerevisiae deletion strains, locus YLR113W, strain HOG1, stronger effect = lower value 1.01 | S. cerevisiae deletion strains, locus YLR133W, strain CKI1, stronger effect = lower value 0.98 | S. cerevisiae deletion strains, locus YLR403W, strain SFP1, stronger effect = lower value 0.962 | S. cerevisiae deletion strains, locus YML070W, strain DAK1, stronger effect = lower value 0.95 | S. cerevisiae deletion strains, locus YMR001C, strain CDC5, stronger effect = lower value 0.988 | S. cerevisiae deletion strains, locus YMR205C, strain PFK2 (second series), stronger effect = lower value 0.972 | S. cerevisiae deletion strains, locus YMR277W, strain FCP1, stronger effect = lower value 0.993 | S. cerevisiae deletion strains, locus YNL006W, strain LST8, stronger effect = lower value 0.983 | S. cerevisiae deletion strains, locus YNL020C, strain ARK1, stronger effect = lower value 0.98 | S. cerevisiae deletion strains, locus YNL161W, strain CBK1, stronger effect = lower value 0.993 | S. cerevisiae deletion strains, locus YNL183C, strain NPR1, stronger effect = lower value 1.05 | S. cerevisiae deletion strains, locus YNL207W, strain RIO2, stronger effect = lower value 0.979 | S. cerevisiae deletion strains, locus YNL222W, strain SSU72, stronger effect = lower value 0.986 | S. cerevisiae deletion strains, locus YNL307C, strain MCK1 (second series), stronger effect = lower value 0.98 | S. cerevisiae deletion strains, locus YOL078W, strain AVO1, stronger effect = lower value 0.987 | S. cerevisiae deletion strains, locus YOL136C, strain PFK27, stronger effect = lower value 0.957 | S. cerevisiae deletion strains, locus YOR061W, strain CKA2, stronger effect = lower value 0.955 | S. cerevisiae deletion strains, locus YOR119C, strain RIO1, stronger effect = lower value 1.01 | S. cerevisiae deletion strains, locus YOR231W, strain MKK1, stronger effect = lower value 1.06 | S. cerevisiae deletion strains, locus YOR329C, strain SCD5, stronger effect = lower value 0.993 | S. cerevisiae deletion strains, locus YPL031C, strain PHO85, stronger effect = lower value 0.97 | S. cerevisiae deletion strains, locus YPL153C, strain RAD53, stronger effect = lower value 0.954 | S. cerevisiae deletion strains, locus YPL204W, strain HRR25, stronger effect = lower value 0.97 | S. cerevisiae deletion strains, locus YPL209C, strain IPL1, stronger effect = lower value 0.994 | S. cerevisiae deletion strains, locus YPL256C, strain CLN2, stronger effect = lower value 1.05 | S. cerevisiae deletion strains, locus YPR025C, strain CCL1, stronger effect = lower value 0.992 | S. cerevisiae deletion strains, locus YPR106W, strain ISR1, stronger effect = lower value 0.984 | S. cerevisiae deletion strains, locus YPR111W, strain DBF20, stronger effect = lower value 0.976 | S. cerevisiae deletion strains, strain NNK1, stronger effect = lower value 0.983 | S. cerevisiae deletion strains, strain TSCII, stronger effect = lower value 0.993

N#CCS(=O)(=O)c1cccs1
inactive: S. cerevisiae deletion strains, locus YAL013W, strain DEP1, stronger effect = lower value 0.988 | S. cerevisiae deletion strains, locus YBR229C, strain ROT2, stronger effect = lower value 1 | [1] 0.983 | S. cerevisiae deletion strains, locus YDR150W, strain NUM1, stronger effect = lower value 0.94 | S. cerevisiae deletion strains, locus YEL061C, strain CIN8, stronger effect = lower value 1.01 | S. cerevisiae deletion strains, locus YGR078C, strain PAC10, stronger effect = lower value 0.979 | [2] 0.996 | S. cerevisiae deletion strains, locus YHR087W, strain rtc3, stronger effect = lower value 1 | S. cerevisiae deletion strains, locus YJR043C, strain POL32, stronger effect = lower value 0.949 | S. cerevisiae deletion strains, locus YJR075W, strain HOC1, stronger effect = lower value 0.993 | S. cerevisiae deletion strains, locus YLR039C, strain RIC1, stronger effect = lower value 1.1 | S. cerevisiae deletion strains, locus YLR058C, strain SHM2 (second series), stronger effect = lower value 1 | S. cerevisiae deletion strains, locus YLR085C, strain ARP6, stronger effect = lower value 0.999 | S. cerevisiae deletion strains, locus YLR262C, strain YPT6, stronger effect = lower value 1.12 | S. cerevisiae deletion strains, locus YML094W, strain GIM5, stronger effect = lower value 0.975 | S. cerevisiae deletion strains, locus YMR219W, strain ESC1, stronger effect = lower value 1 | S. cerevisiae deletion strains, locus YMR263W, strain SAP30, stronger effect = lower value 0.961 | S. cerevisiae deletion strains, locus YNL153C, strain GIM3, stronger effect = lower value 0.968 | S. cerevisiae deletion strains, locus YNL298W, strain CLA4 (second series), stronger effect = lower value 1 | S. cerevisiae deletion strains, locus YNL322C, strain KRE1, stronger effect = lower value 1.02 | S. cerevisiae deletion strains, locus YNR030W, strain Alg12, stronger effect = lower value 0.989 | S. cerevisiae deletion strains, locus YPL055C, strain LGE1, stronger effect = lower value 0.92 | S. cerevisiae deletion strains, locus YPL241C, strain CIN2, stronger effect = lower value 0.983 | S. cerevisiae deletion strains, locus YPR135W, strain CTF4, stronger effect = lower value 0.885 | S. cerevisiae strains, strain wild type, stronger effect = lower value 1.01
